SSB-PriA inh: blocks PriA binding to SSB C-terminal tail; AlphaScreen SSBct-PriA binding, biotinylated peptide; inhibition, % at 33 µM; actives 0.6% (n = 430,000); AID 1272365; in the data active = inhibition mostly above about 37%, no sharp cut-off; inactive = mostly below about 20%
VHR inh abs: inhibitors of human VHR1 phosphatase (DUSP3). inhibition, % at 13.3 µM. recombinant VHR phosphatase, pNPP absorbance. P51452. actives 0.52% (n = 290,000); in the data active = inhibition above about 50%
Target sequence (P51452 whole entry, looked up): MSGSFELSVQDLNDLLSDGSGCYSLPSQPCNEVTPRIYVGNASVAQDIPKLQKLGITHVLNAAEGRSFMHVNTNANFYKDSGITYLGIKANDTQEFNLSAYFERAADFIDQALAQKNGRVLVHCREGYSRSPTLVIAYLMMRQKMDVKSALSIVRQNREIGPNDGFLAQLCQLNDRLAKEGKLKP
Sa RN4220 lethal: S. aureus RN4220 growth inhibition. actives 0.33% (n = 330,000). inhibition, % (concentration not given with the values). OD600, 16 h. AID 1259311; in the data active = inhibition above about 85%
CCHFV vOTU inh: CCHFV vOTU protease inhibition | Pep-AMC fluorescence | inhibition, % at 11.5 µM | actives 0.55% (n = 370,000) | AID 651958; in the data active = inhibition above about 30%
ugtP null kill: compounds lethal to S. aureus RN4220 ugtP deletion mutant; OD600 growth, 16 h; growth inhibition, % (concentration not given with the values); actives 0.54% (n = 330,000); AID 1259309; in the data active = growth inhibition above about 68%
Numbers stand for hits; . = inactive; / = not tested or not shown; ! = not confirmed by another sample. An excerpt weighted towards active compounds, which were near 1.5% of everything screened.

SMILES	SSB-PriA inh	VHR inh abs	Sa RN4220 lethal	CCHFV vOTU inh	ugtP null kill
O=C(CSc1nc2c(oc3ccccc32)c(=O)n1Cc1cccs1)Nc1ccc(F)cc1F	.	/	/	/	/
CN1CCN(c2nc(-c3ccccn3)nc3ccccc23)CC1	46	.	.	.	.
COc1cc(OC)cc(C(=O)NCC2CCN(C(=O)c3cccnc3)CC2)c1	.	/	/	/	/
O=C(CNc1cccc(Cl)c1)c1ccc(Br)cc1	.	51	.	.	.
COC(=O)c1ccc(-c2ccco2)n1Cc1cc(C)ccc1C	.	.	.	.	.
CCCn1c(SC2C(=O)CC(C)(C)CC2=O)nc2c1c(=O)n(C)c(=O)n2C	.	.	.	.	.
Cc1ccc(OC2CCN(S(=O)(=O)c3ccc(C)s3)C2)nn1 (centres undefined)	.	/	/	/	/
Cn1ccnc1SCC1CCN(S(=O)(=O)c2ccc3c(c2)CCCC3)CC1	63	/	/	/	/
Cn1c(COc2cccc3ccccc23)nnc1SCC(=O)OC1CCCCC1	.	.	97	.	92
O=C(NCC[C@H](O)C1CC1)c1cccs1	.	/	/	/	/
CCOc1ccc(-c2noc(CSc3nc4cc5c(cc4c(=O)n3C3CCCC3)OCO5)n2)cc1	.	/	/	/	/
COc1cccc2c1C(=N)c1c(O)c3c(c(O)c1C2=O)CC(O)(C(C)=O)CC3OC1CC(N)C(O)C(C)O1 (centres undefined)	85	/	/	/	/
O=C(Nc1ccc(Cl)cc1)c1cc(Br)ccc1OCC(=O)N1CCOCC1	44	.	.	.	.
CNC(=O)COc1coc(CN2CCN(Cc3ccccc3)CC2)cc1=O	.	.	.	.	.
Clc1ccc2nc(N3CCNCC3)nc(-c3ccccc3)c2c1	.	52	.	.	.
CCc1cccc(N=c2c([N+](=O)[O-])nn(-c3ccc(Cl)cc3)n2O)c1	.	.	95	.	92
Cn1nc(CN(Cc2ccco2)C(=O)COc2ccc(Cl)cc2Cl)c2c1CCC2	.	/	/	/	/
COCCNC(=O)NCCn1ccc(C(F)(F)F)n1	.	/	/	/	/
O=C(NCCc1csc2nc(-c3ccc(Cl)cc3)nn12)C(=O)Nc1ccc2c(c1)OCCO2	.	/	/	/	/
Cc1ccc(C(=O)Nc2ccc(Cl)cc2C(=O)c2ccccc2)cc1	.	/	.	.	91.8
ClC(Cl)(c1nnnn1-c1ccccc1)c1nnnn1-c1ccccc1	.	.	100	.	100
CSc1cccc2cccnc12	75.3	/	/	/	/
CCCCOc1ccc(NC(=O)Nc2nnc(C)s2)cc1	.	57	/	.	/
Cc1nc(C)c(C(=O)Nc2nc(-c3ccccn3)cs2)s1	157	/	/	/	/
CCOC(=O)/C(C#N)=C\N(C)C	.	56.7	.	.	.
SMILES	SSB-PriA inh	VHR inh abs	Sa RN4220 lethal	CCHFV vOTU inh	ugtP null kill
O=C(N/N=C/c1cccc([N+](=O)[O-])c1)c1ccc(Br)cc1	.	57	/	.	/
N#CC(=C1CCCC1)c1nc(-c2ccccc2)cs1	.	.	.	.	.
CC(C)(C)OC(=O)N1CCC(c2c(C(=O)N3CCN(C(=O)c4ccco4)CC3)cnn2-c2cccc(Cl)c2)CC1	.	57.7	.	.	.
Cc1ccc(Cl)cc1N1CCN(C(=O)c2ccc(CS(=O)Cc3ccc(Cl)cc3)o2)CC1 (centres undefined)	.	.	.	.	96
CNC(=O)Cc1ccc(NS(=O)(=O)c2ccc(OC)c(Cl)c2)cc1	.	/	/	/	/
CC(C)c1ccc(OCC(=O)Nc2cccc3c2CCCC3)cc1	.	.	.	.	95.7
O=C(CSc1cccc2cccnc12)Nc1ccc2ccccc2c1	.	/	/	/	/
O=C(O)c1ccccc1O	.	.	.	.	.
O=C1NCCN1C(=O)NCc1ccsc1	.	/	/	/	/
O=[N+]([O-])c1cc([N+](=O)[O-])c2oc(-c3ccccc3)c(Br)c2c1O	.	.	91.9	/	93.5
Cc1cc(C)cc(Nc2nc3ccccc3c(=O)[nH]2)c1	.	.	.	.	.
CCN(CC)C(=O)c1cccc(-c2csc(C(O)c3ccc(F)cc3)n2)c1 (centres undefined)	/	/	/	.	/
C[C@](O)(CNC(=O)C(=O)NC1CC1)c1cccs1	.	/	/	/	/
COc1cc2[nH]c3c(=O)n(CCN4CCCCC4)cnc3c2cc1OC	.	53	.	.	.
COc1ccc(S(=O)(=O)Nc2ccc3c(c2)OCC(C)(C)C(=O)N3)cc1Cl	.	/	/	/	/
COc1ccc(CNC(=O)Cc2csc(Nc3cccc(Cl)c3)n2)cc1	.	/	/	/	/
COC(=O)c1ccc(C(=O)NCC(c2cccc3ccccc23)N(C)C)cc1 (centres undefined)	.	/	/	/	/
CCC(=O)c1ccc(OCC(O)CNCc2ccc(F)cc2)cc1 (centres undefined)	.	.	.	.	.
COc1ccc(CCNC(=O)CSc2ccc(-c3ccccn3)nn2)cc1OC	94	/	/	/	/
Cc1ccc(-c2ccc(=O)n(CCCC(=O)NCc3cccs3)n2)cc1	.	/	/	/	/
O=C(NCC(=O)N(c1ccccc1)C(C(=O)NC1CCCC1)c1cccnc1)c1cccs1 (centres undefined)	.	53	.	.	.
OCC[C@@H]1C[C@@H](O)[C@H](O)[C@]2(CCCc3ccccc3O2)O1	.	52	/	.	/
Cc1ccc(CC(=O)Nc2nccs2)cc1C	.	57.6	.	.	.
NCc1nncn1-c1ccc(F)cc1	.	/	/	/	/
Oc1c(Cl)cc(CN2CCOCC2)c2cccnc12	115	/	.	.	.
SMILES	SSB-PriA inh	VHR inh abs	Sa RN4220 lethal	CCHFV vOTU inh	ugtP null kill
Cc1ccc(C(=O)Nc2nc(-c3ccccn3)cs2)cc1	78	/	/	/	/
CCCCNC(=O)Cc1csc(SCC(=O)c2ccccc2)n1	.	/	/	/	/
S=C1SCN(Cc2ccccn2)CN1Cc1ccco1	48	.	.	.	.
CC[C@@H](C)[C@@H]1CN([C@@H](C)CN2CCC[C@H]2CN2C(N)=NC[C@H]2CC(C)C)C(=N)N1CCc1ccc(Cl)c(Cl)c1	.	/	/	.	/
CCOC(=O)COC(=O)c1sc2nc(SCC(=O)OCC)nc(N)c2c1C	.	/	/	/	/
Cc1ccc2nc(N3C(=O)C(O)=C(C(=O)c4ccco4)C3c3ccc(O)cc3)sc2c1 (centres undefined)	/	.	/	.	/
CN(C)S(=O)(=O)N1CCN(S(=O)(=O)N2CCOCC2)CC1	.	.	.	.	.
O=C(NC1CC(=O)N(c2ccc3c(c2)OCCO3)C1)N1CCN(c2ccccc2)CC1 (centres undefined)	.	/	/	/	/
COC1C=CO[C@@]2(C)Oc3c(C)c(O)c4c(O)c(c(C=NN5CCN(C6CCCC6)CC5)c(O)c4c3C2=O)NC(=O)C(C)=CC=CC(C)C(O)C(C)C(O)C(C)C(OC(C)=O)C1C (some centres undefined)	/	/	99	/	98
Cc1cccc(N2CCN(C(=O)c3ccc(CS(=O)Cc4cccc(Cl)c4)o3)CC2)c1C (centres undefined)	.	.	.	.	90
CCS(=O)(=O)C1CN(C(=O)c2ccc3ncsc3c2)C1	.	/	/	/	/
CCOC(=O)c1c(N=C2S/C(=C/C(=O)OC)C(=O)N2c2ccccc2)sc(C)c1C	.	/	/	/	/
CCc1ccc(S(=O)(=O)c2cnc(SCC(=O)Nc3ccc(C(C)C)cc3)[nH]c2=O)cc1	.	/	/	/	/
CCC[C@@H](CN1CCC[C@H]1CN1C(N)=NC[C@@H]1Cc1ccccc1)N1C[C@@H]([C@H](C)CC)N(CCCC2CCCC2)C1=N	.	/	/	/	/
COc1ccc(CCC(=O)N2CCN(c3ccc(-c4ccco4)nn3)CC2)cc1	.	/	/	/	/
O=[N+]([O-])c1ccc(NN=Cc2ccc[nH]2)cc1	55	/	.	/	.
N#Cc1nc(Cc2ccccc2)oc1N1CCN(c2ccccc2)CC1	45.0	.	.	.	.

Screens deposited in PubChem by several laboratories.
